IL1B secr inh: inhibitors of inflammasome signaling (IL-1 beta secretion). THP-1 LPS/ATP IL-1B secretion, AlphaLISA, 16 h; stronger effect = lower value. activity change, % at 57.5 µM. 360,000 compounds, 4.7% hits; in the data active = activity change below about -50%; inconclusive = mostly about -30% to -49%
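THP-1 cells pretreated 1 hr with compounds (up to 57.5 uM final), then stimulated with LPS (250 ng/mL final) plus ATP (1.25 mM final); secreted IL-1B measured by AlphaLISA after 16 hr, decreased signal indicating inhibition.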
VP16 counter: Gal4-VP16 reporter inhibition counter-screen; AID 2546; Potency, µM (titrated, usually from 53.6 µM), usual class: inhibitors; 310,000 compounds, 3.5% hits; Drosophila S2 Gal4-VP16 UAS-luciferase, luminescence, 20 h;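 note: Gal4-VP16 expression switched on by copper sulfate through the metallothionein promoter; nearly all actives have a fitted effect of over 50% in size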
MCF10A rereplic: inducers of DNA re-replication in MCF 10A breast cells; 350,000 compounds, 2.9% hits; AID 624296; Potency, µM (series often up to 46.1 µM), hits mostly activators; MCF 10A DNA re-replication, Hoechst nuclear intensity, 48 h; note: nearly all actives have a fitted effect of over 50% in size
RORg inh: inhibitors of mouse ROR gamma transcriptional activity; Drosophila S2 Gal4-RORgamma UAS-luciferase reporter, 20 h; 310,000 compounds, 5.4% hits; Potency, µM (doses to about 53.6 µM), most hits filed as inhibitors; P51450; note: nearly all actives have a fitted effect of over 60% in size
Target sequence (P51450 whole entry, looked up, the tested form may be a part): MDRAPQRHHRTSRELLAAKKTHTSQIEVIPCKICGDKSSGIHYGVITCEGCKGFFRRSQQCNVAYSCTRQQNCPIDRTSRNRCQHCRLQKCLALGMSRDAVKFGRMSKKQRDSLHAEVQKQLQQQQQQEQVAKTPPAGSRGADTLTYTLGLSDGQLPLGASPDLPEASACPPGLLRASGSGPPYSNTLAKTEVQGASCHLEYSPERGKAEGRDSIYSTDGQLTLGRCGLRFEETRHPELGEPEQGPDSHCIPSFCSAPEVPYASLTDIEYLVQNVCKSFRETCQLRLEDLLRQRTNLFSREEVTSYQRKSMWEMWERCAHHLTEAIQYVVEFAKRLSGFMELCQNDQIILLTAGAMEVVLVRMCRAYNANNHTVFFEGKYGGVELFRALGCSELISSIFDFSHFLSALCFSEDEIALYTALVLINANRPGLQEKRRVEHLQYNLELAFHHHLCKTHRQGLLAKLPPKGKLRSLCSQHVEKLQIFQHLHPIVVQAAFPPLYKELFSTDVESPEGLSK
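ROR gamma transcriptional activity was tracked as Gal4-UAS luciferase output in stably transfected Drosophila Schneider cells, with compound added 1 hr before 700 uM copper sulfate induction and a 20 hr ambient-temperature incubation.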
SW480 rereplic: inducers of DNA re-replication in SW480 colon cancer cells | SW480 DNA re-replication, Hoechst DNA content imaging, 48 h | 340,000 compounds, 1.8% hits | Potency, µM (series often up to 46.1 µM), actives largely listed as activators; note: nearly all actives have a fitted effect of over 55% in size
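Cells (250 per well) received 23 nL compound or DMSO by pin tool and were kept 48 hr at 37 C, 5% CO2. Nuclei were then stained with Hoechst for 40 min and scanned for DNA content.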
Hits are given with their value; 0 = inactive; ? = inconclusive; - = no result given; [ ] = remark or other dose. In the library only some 11% were active in any assay of this set; here they are far more common. Unless noted, calls come from the whole dose curve; as a rule, active = well fitted curve in the direction sought with a large enough effect; inconclusive = small, poorly fitted or top-dose-only effect, or another doubt; inactive = no such curve, though single readings can be large; an effect the other way counts as inactive or inconclusive.

SMILES	IL1B secr inh	VP16 counter	MCF10A rereplic	RORg inh	SW480 rereplic
COc1ccc(CC(=O)NCc2ccccc2F)cc1S(=O)(=O)N1CCOCC1	0	-	-	-	-
Cn1c(=O)[nH]c(=O)c2c1nc(Br)n2C/C=N/NC(N)=S	-	0	-	?	-
COCC(C)Nc1ncnc2c1cnn2-c1ccc(Cl)cc1 (stereo not given)	-57	0	0	0	0
CC(C)(C)C1CCc2c(sc(NC(=O)c3cccs3)c2C(N)=O)C1 (stereo not given)	0	?	5.6µM	0	?
O=[N+]([O-])c1cc(Cl)ccc1NCCNc1ncc(C(F)(F)F)cc1Cl	0	?	0	?	0
COc1cc(CNCc2ccccn2)ccc1OCc1ccc(Cl)c(Cl)c1	-93	0	0	?	?
CC(C)N1CCN(c2ccc(OC[C@H]3CO[C@](Cn4cncn4)(c4ccc(Cl)cc4Cl)O3)cc2)CC1	0	-	?	-	?
CC(C)c1ccc(NC(=S)NCCc2c[nH]c3ccccc23)cc1	-53	?	15µM	10µM	0
CC(=O)/C(=N/Nc1ccccc1)Sc1nnc(CCc2ccccc2)n1-c1ccccc1	-76	0	0	0	?
O=C1c2cccc3cccc(c23)C(=O)N1c1ccc(O)cc1	0	0	0	0	0
CC(=O)Nc1ccc2c3c(cccc13)C(=O)N(c1ccccc1)C2=O	0	0	0	0	0
COc1ccc(C2CC(c3ccc(Cl)cc3)=NN2C(C)=O)cc1 (stereo not given)	0	0	0	0	0
CCOC(=O)c1c(C)c(C(=O)NCc2ccc3c(c2)OCO3)c(C)n1CC	0	0	0	0	0
C=CCNC(=O)CN1CCC(NC(=O)c2ccco2)CC1	0	0	0	0	0
COc1ccc(Oc2ncc3nc(C)c(=O)n(CCC#N)c3n2)cc1	-	0	-	0	-
N#Cc1c(N2CCCCC2)nc(N)c2c(N)nc3c(c12)CC(c1ccccc1)O3 (stereo not given)	0	0	?	?	0[9.22 µM]
CCN(CC)c1ccc2cc(C(N)=O)c(=O)oc2c1	0	0	0	0	?
CCOc1ccc(NC(=S)N(CCCN2CCCC2)Cc2cccn2Cc2ccc(Cl)cc2)cc1	0	0	0	13µM	?
COc1cc(C(=O)NNC(=S)NC(=O)/C=C/c2ccccc2)cc(OC)c1OC	0	3.98µM	0	2.82µM	0
CC(C)c1ccc(NC2CCCN(C(=O)c3ccoc3)C2)cc1 (stereo not given)	0	0	0	0	0
C[C@@H]1CN([C@@H](C)CO)C(=O)c2cccc(NC(=O)Nc3ccccc3)c2O[C@H]1CN(C)C(=O)Nc1cccc2ccccc12	0	-	0	-	0
CCN(CC)c1ccc(/C=C/C(=O)C2C(=O)C=C(C)OC2=O)cc1 (stereo not given)	0	?	18µM	13µM	?
O=S(=O)(NC1CC1)c1ccc(S(=O)(=O)N2CCCC3(CCCCC3)C2)cc1	0	?	15µM	?	?
CC12CNCC(C)(CN(C(c3ccccc3)c3ccccc3)C1)C2	-80.7	0	0	0	0
O=C1c2cccc3c(N4CCCCC4)ccc(c23)C(=O)N1c1ccc(O)cc1	0	0	5.8µM	0	11.6µM
SMILES	IL1B secr inh	VP16 counter	MCF10A rereplic	RORg inh	SW480 rereplic
Cc1cccc(C(=O)N2CCc3cc(-c4nc(NC(=O)CN5CCCC5)sc4C)ccc32)c1	0	0	18.4µM	0	?
CCOc1cc(/C=N/Nc2nc3ccccc3[nH]2)cc(Br)c1OCC(=O)N(C)C	-92	0	?	?	0
CCN1/C(=C(\O)c2ccccc2)C(=O)c2ccccc2S1(=O)=O	0	?	?	10µM	?
COc1ccc2c(c1)sc1nc(-c3ccccc3)cn12	?	2µM	?	1.6µM	?
CN(CCCCCCCCCCN(C)C(=O)Oc1cccc([N+](C)(C)C)c1)C(=O)Oc1cccc([N+](C)(C)C)c1	0	-	0	-	0
COc1ccc2c(c1)OC[C@H]1[C@H]2N2C(=O)CN(Cc3ccc(C)cc3)C(=O)[C@@]2(C)[C@H]1c1ccccc1	?	-	0	-	0
CC1=C(C(=O)N2CCCCCC2)CC(CC(=O)NCCCCc2ccccc2)C(=O)N1CCC1=CCCCC1 (stereo not given)	-67	-	-	-	-
CCCc1cc(C(=O)NNC(=S)NCC)c2ccccc2n1	0	?	0	0	-
CC(=O)Nc1ccn(C2OC(C(COC(C)=O)NC(=O)C3CCCN3C(=O)OC(C)(C)C)C(OC(C)=O)C2OC(C)=O)c(=O)n1 (stereo not given)	-	0	-	0	-
OC1(c2cccc(C(F)(F)F)c2)CCN(c2ncnc3c2[nH]c2ccc(F)cc23)CC1	-67.7	0	?	?	?

Screening results as filed in PubChem.
